This is an account of results in PubChem BioAssay AID2314 (National Center for Advancing Translational Sciences (NCATS), 2010).

Molecules are shown by their SMILES. The whole screen tested about 300,000 compounds, of which about 37,000 (12%) were called active. Only a selection was taken, and actives are over-represented in it overall. Values without a mark were called inactive. Cut-off read from the data, not from the text of the source: active = max response mostly above about 13% (no sharp cut-off); inactive = mostly below about 14%.

This assay is described as follows: Cycloheximide Counterscreen for Small Molecule Inhibitors of Shiga Toxin. Note: read at 38.3 µM for the half of the compounds with a filed dose; 0% is about no effect. The following applies: cell reporter, cycloheximide protein synthesis inhibition counterscreen; hits give high values. A general note: A counterscreen serves to expose hits that act by an unwanted route or on another target.
For `COCCCNC(=O)Cc1ccc(-n2c(C)nc3cccnc32)cc1`, the max response was -1.61%.

As to `CC(=O)n1c(C=Nc2ccccc2)c(O)c2ccccc21`, the max response was 33.7% (active).

With `CCOC(=O)N1CCC(NC(=O)CCc2ccccc2)CC1`, the max response is 1.36%.

As to `CN(CC#CCC(c1ccccc1)c1ccccc1)C(C)(C)C`, the max response is -2.81%.

Take `O=C(N/N=C1\CCSC1)c1cc(Cl)ccc1O`: the max response is 18.7% (active).

As for `O=C(Nc1cccc(NC(=O)c2ccc(Br)cc2)c1)c1ccccc1`, the max response is 2.45%.

With `CCC(C)NCCOCCOc1ccc(Br)cc1C` (stereo not drawn), the max response was -2.66%.

`COc1ccc2c(c1)CCc1cn3ncc(C#N)c3nc1-2`: the max response is -3.03%.

As to `CCC(C)NC(=O)CSC1=Nc2ccccc2C2=NC(CCC(=O)NCc3ccco3)C(=O)N12` (stereo not drawn), the max response is 0.985%.

Regarding `CCCc1nc2ccccc2c(C(=O)OCC(=O)c2ccc3c(c2)NC(=O)CO3)c1CC`, the max response is -2.81%.

For `Cc1ccc(-c2nc(CS(=O)(=O)CC(=O)NCc3ccc4c(c3)OCO4)c(C)o2)cc1`, the max response was -6.73%.

On to `N#C/C(=C\c1ccc(N2CCOCC2)o1)C(=O)N1CCOCC1`, for which the max response is 1.71%.

Turning to `COc1ccc(N(C(=O)c2snc(C(N)=O)c2N)C(C(=O)NC2CCCC2)c2ccco2)cc1OC` (stereo not drawn), the max response was -2.38%.

For `CC(=O)N1c2ccc(S(=O)(=O)N3CCC(C(=O)NC4CCCCC4C)CC3)cc2CC1C` (stereo not drawn), the max response was 4.46%.

Turning to `C=CCNC(=S)N/N=C/c1ccc(C)s1`, the max response is 31.5% (active).

In the case of `O=C(O)CSCC(=O)Nc1cccc(C(F)(F)F)c1`, the max response is -6.91%.

Take `COC(=O)c1cc(NC(=O)c2cc(C(C)(C)C)nn2Cc2cccc(C)c2)ccc1N1CCOCC1`: the max response is -3.1%.

Consider `COc1cc2ccccc2cc1C(=O)Nc1nc(C)c(C(C)=O)s1`, for which the max response was 33.8% (active).

As to `O=C(Cc1ccc(Cl)cc1)NC1CCS(=O)(=O)C1` (stereo not drawn), the max response was -0.92%.

For the molecule `CC(=O)c1cccc(NC(=O)[C@@H](NC(N)=O)C(C)C)c1`, the max response is -2.8%.

As for `COc1ccc(CCNC(=O)c2cc(-c3ccc4c(c3)OCO4)on2)cc1OC`, the max response is -2.19%.

For `COc1cc(/C=N/O)cc(Br)c1OS(=O)(=O)c1ccc(C)cc1`, the max response was 1.45%.

Regarding `O=C(CCc1nnc2ccc(NCCCN3CCCC3=O)nn12)NCc1ccccc1Cl`, the max response was -2.54%.

`CCOc1ccc(CC(=O)NC2CCN(Cc3ccccc3)CC2)cc1`: the max response was 4.32%.

As for `CCn1c(SCC(=O)Nc2nc(C)cs2)nnc1C(C)NC(=O)c1ccccc1` (stereo not drawn), the max response was 1.33%.

As to `COc1ccc(/C=N/Nc2cc(N3CCOCC3)nc(C)n2)c(OC)c1`, the max response was -1.58%.

`Cc1cc(C)n(CCNS(=O)(=O)c2ccc(Cl)cc2)n1`: the max response is -1.13%.

On to `CCOc1ccc(/C=N\NC(=O)c2c(C)nc3cc(C)ccn23)cc1`, for which the max response is 0.972%.

As to `CCOc1ccc(CCNC(=O)CCc2nnc3ccc(N4CCCC4)nn23)cc1OCC`, the max response was 1.2%.

For `Cc1nc(N2CCN(c3ccccn3)CC2)c2c(C)c(C(=O)Nc3ccc(F)c(Cl)c3)sc2n1`, the max response was -3.16%.

Take `Cc1ccc(C(=O)NNC(=O)c2cccs2)cc1`: the max response was 33.4% (active).

For `CSc1cccc(NC(=O)C2CCCN2S(=O)(=O)c2ccc3c(c2)CCC(=O)N3)c1` (stereo not drawn), the max response was 25.7% (active).

Regarding `COc1ccc(-c2noc(CCCC(=O)NC3CCCC3)n2)cc1OC`, the max response was 3.35%.

With `N#C[C@]1(S(=O)(=O)c2ccccc2)C[C@@H]2ON=C(c3cccc(Br)c3)[C@@H]2C1`, the max response was 0.173%.

`Cc1c(CN2CCC(CO)(CCOc3ccccc3)CC2)[nH]c2ccc(Cl)cc12`: the max response was -1.37%.

`CS(=O)(=O)N1CCc2cc(C(=O)Nc3ccccc3Br)ccc21`: the max response is 30.9% (active).

In the case of `O=C(Cn1nc(C(F)(F)F)c2c1CCC2)NCc1ccc(F)cc1`, the max response was 0.318%.

On to `Cc1cccc(NC(=O)COc2ccc(Br)cc2C)n1`, for which the max response was 42.7% (active).

Consider `CSc1nnc2ccc(-c3ccc(C)cc3)nn12`, for which the max response was 8.85%.

For `Cc1cc(C)n(-c2nnc(N3CCN(c4ccccc4)CC3)nn2)n1`, the max response is 22.1% (active).

Consider `COc1ccc(OCC(O)CN(C)C(=O)C(C)Oc2ccccc2)cc1` (stereo not drawn), for which the max response was -1.78%.

As for `COc1ccccc1-c1nnc(NC(=O)c2ccc3ncsc3c2)o1`, the max response was 66.2% (active).

Consider `O=C1c2ccccc2NC(c2ccc(-c3cccc(Cl)c3)o2)N1O` (stereo not drawn), for which the max response is 38.7% (active).

Regarding `O=C(Oc1cccnc1)c1cc2ccccc2oc1=O`, the max response is -1.97%.

Consider `COC(=O)c1cccc(N2C(=O)C3C4C=CC(CC4)C3C2=O)c1` (stereo not drawn), for which the max response was -3.45%.

For `FC(F)(F)c1cnc(Oc2ccccc2-c2nnc(-c3ccc(Cl)cc3)o2)c(Cl)c1`, the max response is 13.8% (active).

`COCCN1C(=O)C(=O)/C(=C(/O)c2ccc(S(=O)(=O)N3CCCCC3)cc2)C1c1ccc(OC)c(OC)c1` (stereo not drawn): the max response is -1.21%.

On to `COc1cccc(CNS(=O)(=O)c2cc3c(cc2C)n(C)c(=O)c(=O)n3C)c1`, for which the max response was -2.63%.

As to `CCCCc1nc2cc(C(=O)NCCc3cnn(C)c3)ccc2o1`, the max response was 38.8% (active).

Turning to `COc1ccc(NC(=O)NCc2ccc3c(c2)OCO3)c(OC)c1`, the max response is -2.52%.

In the case of `COc1ccc(C(=O)NC2=NCCS2)c(OC)c1`, the max response is 32.6% (active).

Regarding `Cc1cc(NC(=O)CCC(=O)N(CC(=O)NC2CCCC2)c2ccc(F)cc2)no1`, the max response is -7.13%.

`COc1ccc(C)cc1NC(=O)CSc1nc(SC)ns1`: the max response was 10.3%.

Turning to `Cc1cccc(N2CCN(C(=O)/C=C/c3ccco3)CC2)c1C`, the max response is 15.1% (active).

In the case of `COC(=O)[C@]1(S(=O)(=O)c2ccccc2)C[C@@H]2ON=C(c3ccc(OC)cc3)[C@@H]2C1`, the max response is 12.7%.

For the molecule `COc1ccc(C(=O)NNC(=S)NC(=O)c2ccccc2[N+](=O)[O-])cc1`, the max response is 2.1%.

As for `N=c1n(Cc2ccc(Cl)cc2)c2ccccc2n1CC(O)c1ccco1` (stereo not drawn), the max response is -4.56%.

On to `CCOc1ccc(C)cc1S(=O)(=O)NC1CCCCCC1`, for which the max response was -2.48%.

Turning to `COc1ccc(C(=O)NC2CCN(C(=S)Nc3ccccc3)CC2)cc1`, the max response was -4.48%.

With `Cc1cc(=O)oc2cc(OCCC[n+]3ccccc3)ccc12`, the max response was 1.33%.

With `CNC(=O)/C(=C\C=C\c1ccccc1)NC(=O)c1ccc([N+](=O)[O-])cc1`, the max response is -1.68%.

As to `COc1ccc(NC(=O)N2CCC(Cc3ccccc3)CC2)cc1`, the max response is 19.5% (active).

For the molecule `CC(C)CN(C(=O)c1cccc(S(=O)(=O)N2CCCCC2)c1)C1CCS(=O)(=O)C1` (stereo not drawn), the max response was -3.21%.

`C/C=N/NC(=O)CCCC(=O)N/N=C/C`: the max response is -6.46%.

As to `Cc1ccc(N(C(=O)C(F)(F)F)C(C(=O)NC2CCCCC2)c2ccncc2)cc1C` (stereo not drawn), the max response was -3.75%.

For the molecule `C/C(CCC(=O)OC[C@H]1O[C@H](C#Cc2ccccc2)C=C[C@@H]1Oc1ccc(C)cc1)=N\OC[C@@H](O)[C@H]1O[C@@H]2OC(C)(C)O[C@@H]2[C@H]1O`, the max response is 1.29%.

With `O=C(Nc1ccccc1)/C(=C\c1ccco1)NC(=O)c1ccco1`, the max response is 25.7%.

For the molecule `O=C(NCc1ccc(Cl)cc1)C1CCN(S(=O)(=O)c2cccs2)CC1`, the max response is -3.46%.

Turning to `O=C(CSc1nnc(CNC(=O)c2ccc(F)cc2)o1)Nc1ccc2c(c1)OCO2`, the max response was -1.02%.

In the case of `CCn1cc(CN2CCN(CC(C)(C)C)C(CCO)C2)c2ccccc21` (stereo not drawn), the max response was -2.82%.

As for `NS(=O)(=O)c1ccc(NC(=O)COC(=O)c2c3c(nc4ccccc24)/C(=C\c2ccc4c(c2)OCO4)CCC3)cc1`, the max response was 42.8% (active).

As to `COc1cc(OC)cc(C(=O)OCC(=O)Nc2sccc2C(N)=O)c1`, the max response is 16.2% (active).

In the case of `COc1ccc2nc(SCc3ccccc3)nc(C)c2c1`, the max response is 55.9% (active).

Take `Fc1ccc(CSc2nnc(-c3cc4c(s3)-c3ccccc3CC4)o2)cc1`: the max response was 1.49%.

As for `CCn1c2ccc(F)cc2c2nnc(SCCN3CCOCC3)nc21`, the max response is 8.52%.

Turning to `CC1(C)C2CC=C(/C=N/NC(=O)c3ccc(Cl)cc3)C1C2` (stereo not drawn), the max response was 10.5%.

With `S=c1[nH]c(-c2cccs2)cn1-c1ccccc1`, the max response is 34.1% (active).

Take `CC(=O)Nc1ccc(-c2nc3ccccc3o2)cc1`: the max response was 35.3% (active).

As to `CCOC(=O)C1=C(C(=O)OCC)C(C(=O)OCC)N(S(=O)(=O)C(F)(F)F)c2ccccc21` (stereo not drawn), the max response was 2.14%.

As for `S=C(NCc1cccnc1)Nc1ccc(Cl)cc1Cl`, the max response was 9.37%.

Consider `COc1ccc(-n2nc(C(=O)NCC(=O)N3CCC(C(N)=O)CC3)c3ccccc3c2=O)cc1OC`, for which the max response was -3.96%.

Regarding `O=C(c1ccc(OC2CCN(C(=O)c3cccnc3)CC2)cc1)N1CCCCCC1`, the max response is -1.68%.

With `O=C1Cc2ccccc2Sc2ccc(Cl)cc21`, the max response is 7.71%.

With `O=C(c1ccccc1)c1ccc(OCC(O)CN2CCCC2)cc1` (stereo not drawn), the max response was 5.75%.

Take `CCOc1cc(N2CCOCC2)c(OCC)cc1NC(=O)c1ccc(C)s1`: the max response is -4.86%.

Take `CCN(CC)Cc1cc(C(C)=O)ccc1O`: the max response is -3.77%.

For the molecule `Cc1nnc(SCC(=O)Nc2cccc(N)c2)n1-c1ccccc1`, the max response is -3.71%.

Regarding `CCOC(=O)c1c(NC(=O)C(C)Sc2c[nH]c3ccccc23)sc2c1CCC2` (stereo not drawn), the max response was -0.942%.

In the case of `CC(C)c1nnc(NC(=O)CCC(=O)N2CCN(c3cccc(Cl)c3)CC2)s1`, the max response was 4.84%.

Take `Cc1cccc(C)c1Nc1nnc(SCC(=O)Nc2sccc2C#N)s1`: the max response was -1.09%.

For `CC(=O)Nc1ccc(Nc2ncnc3c2nnn3Cc2ccccc2Cl)cc1`, the max response was -1.15%.

Take `CCOC(=O)N1CCN(S(=O)(=O)c2ccc(OC)cc2)CC1`: the max response was -1.81%.

For `CCCNC(=O)c1cnc(-c2ccccc2)nc1-c1ccccc1`, the max response was -6.13%.
